PubChem BioAssay (Tox21)
Values without a mark were called inactive. The source made the active and inactive calls. Calls follow the shape of the full dose curve. Where a SMILES comes first, the peptide text is derived from it.

molecular target: Thyrotropin-releasing hormone receptor (Homo sapiens) (UniProt P34981); experiment: qHTS assay to identify small molecule agonists of the thyrotropin-releasing hormone receptor (TRHR) signaling pathway (AID 1346891); settings: TRHR-HEK293 calcium fluorescence, agonist mode; series mostly up to 57.6 µM;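 also: HEK293 cells expressing TRHR with calcium dye readout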
Sequence (P34981 whole entry, looked up): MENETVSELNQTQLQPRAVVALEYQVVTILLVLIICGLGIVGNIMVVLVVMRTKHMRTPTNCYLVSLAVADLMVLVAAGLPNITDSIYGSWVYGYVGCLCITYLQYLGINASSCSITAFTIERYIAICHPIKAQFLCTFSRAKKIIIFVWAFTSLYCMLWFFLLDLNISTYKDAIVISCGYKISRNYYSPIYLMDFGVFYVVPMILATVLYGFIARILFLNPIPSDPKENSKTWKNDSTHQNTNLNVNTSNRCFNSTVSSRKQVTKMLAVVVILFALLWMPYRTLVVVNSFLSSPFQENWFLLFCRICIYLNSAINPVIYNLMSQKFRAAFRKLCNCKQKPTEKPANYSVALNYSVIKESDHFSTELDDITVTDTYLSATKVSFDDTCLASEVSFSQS
Excerpt: National Center for Advancing Translational Sciences [NCATS] NIH Chemical Genomics Center [NCGC] U.S. Environmental Protection Agency [EPA] National Institutes of Environmental Health Sciences [NIEHS] National Toxicology Program [NTP] Assay overview: Thyrotropin-releasing hormone (TRH) receptor (TRHR) is a G-protein-coupled receptor which binds the tripeptide thyrotropin releasing hormone. TRHR is found in the brain and, when bound by TRH, acts (through phospholipase C) to increase intracellular inositol trisphosphate. It plays a crucial role in the anterior pituitary where it controls the synthesis and secretion of thyroid stimulating hormone and prolactin. The TRHR-Hek293 assay is a cell-based assay, and it has the potential to screen G protein-coupled receptors. A compound/drug can either activate (agonist) or suppress (antagonist) GPCRs that can be monitored by levels of intracellular calcium. Using this assay, the Tox21 10K compound library was screened to identify potential TRHR agonists.
Assay Protocol Summary: The TRHR-Hek293 cells were dispensed at 1500cells/4uL/well in 1536-well black-clear bottom plates using a Multidrop dispenser. After the assay plates were incubated at a 37 C/5% CO2 incubator for 18 hours, 4 uL of Dye-Loading Solution was added to each well. The plates were incubated at 37 C for 2 hours. For agonist mode, 23 nL of compounds dissolved in DMSO, positive controls or DMSO only was transferred to the assay plate by a pin tool. The fluorescence intensity in the plates was measured using FDSS 7000EX kinetic plate reader for 3 min at 1 sec intervals. Each test compound was measured at 15 concentrations and in triplicates.
% is scaled to controls: 0 for no effect and ±100 for the full control effect.

SMILES	outcome	activation
O=C(Cn1ccnc1[N+](=O)[O-])NCc1ccccc1	inactive	
OCC(O)CN1CCN(c2ccccc2)CC1 (stereo not given)	inactive	
C=Cc1ccc(C(C)(C)C)cc1	inactive	
CN(C)CCCO[C@@H]1[C@H]2OC(C)(C)O[C@H]2O[C@@H]1C(O)CO (stereo not given in full)	inactive	
CC(=O)Nc1ccc(OC(=O)c2ccccc2OC(C)=O)cc1	inactive	
O=C1OCCO1	inactive	
CSc1cnccn1	inactive	
O=C(Cl)c1ccccc1[N+](=O)[O-]	inactive	
OC1(c2ccc(Cl)cc2)CCNCC1	inactive	
OC1OCCOC1O (stereo not given)	inactive	
C=CC/C=C/C	inactive	
CC(C)C1OCCN1CCOC(=O)NCCCCCCNC(=O)OCCN1CCOC1C(C)C (stereo not given)	inactive	
CCCCCCCCCOC(=O)c1ccccc1C(=O)OCCCCCCCCC	inactive	
CC1(C)CC(OC(=O)CCCCCCCCC(=O)OC2CC(C)(C)NC(C)(C)C2)CC(C)(C)N1		0.325% [at 11.8 µM]
Cn1nnc2c(C(N)=O)ncn2c1=O	inactive	
CCCCCC(C)O (stereo not given)	inactive	
CCOC(=O)CC1(C)OCC(C)O1 (stereo not given)	inactive	
Cc1c(N)cccc1Cl	inactive	
ONc1ccccc1	inactive	
CC1(C)O[C@H]2CC(=O)OC[C@]23[C@H]2CC[C@@]4(C)[C@H](c5ccoc5)OC(=O)[C@H]5O[C@]54[C@]2(C)C(=O)C[C@@H]13	inactive	

SMILES	outcome	activation
CCOc1cccc(N)c1	inactive	
CCCCSCCCC	inactive	
CCC(=O)Oc1ccc2c(c1)CC[C@@H]1[C@@H]2CC[C@@]2(C)[C@H]1C[C@@H](OC(=O)CC)[C@@H]2OC(=O)CC	inactive	
O=NN(CCCl)C(=O)NC1CCCCC1	inactive	
C[Si]1(C)O[Si](C)(C)O[Si](C)(C)O[Si](C)(C)O[Si](C)(C)O1	inactive	
CN(C)CCCCl	inactive	
CCN1CCCC1CN (stereo not given)	inactive	
O=Cc1cc2ccccc2o1	inactive	
CCCc1ccc(O)cc1	inactive	
CN(C)C(C)(C)CO	inactive	
CC(S)C(C)S (stereo not given)	inactive	
CCO	inactive	
CC(=O)OC1CCCCC1C(C)(C)C (stereo not given)	inactive	
CCC(C)C(C)=O (stereo not given)	inactive	
Cn1c(=O)c2c(ncn2CCO)n(C)c1=O	inactive	
COc1ccc2c(c1)c1c3n2CCN(C)C3=NCC1	inactive	
O=C(NCN1CCOCC1)c1cnccn1	inactive	
CCC/C=C(\C=O)CC	inactive	
CC(=O)N[C@@H](CO)C(=O)N[C@@H](CC(=O)O)C(=O)N[C@@H](CCCCN)C(=O)N1CCC[C@H]1C(=O)O (Ac-SDKP-OH)	inactive	
Cc1ccc(C(C)NC(=O)[C@@H](NC(=O)OC(C)C)C(C)C)cc1 (stereo not given in full)	inactive	
